Results filed as inconclusive are left out. A call without a number means that no potency is given here. Active and inactive are the calls of the source. The call rests on the fitted dose curve.

In the first assay the target is Acetylcholinesterase (Homo sapiens) (UniProt P22303). As to the kind of experiment: Acetylcholinesterase (AChE) small molecule antagonists: fluorescence cell-based qHTS assay (AID 1347398). Further: nearly all actives have a fitted effect of over 50% in size. Further: potency means the concentration at half of the fitted maximal effect. The conditions noted are these: SH-SY5Y cells; Potency: AChE activity; outcome: AChE activity; series mostly up to 115 µM. In short, it runs like this: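 Homogeneous quantitative HTS format. SH-SY5Y cells seeded at 2,000 per well settle overnight at 37 C. Compound pretreatment runs 30 min (37 C, 5% CO2); substrate/probe mix then reacts 40 min at RT before reading 490/520 nm.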
Acetylcholinesterase (Homo sapiens), sequence (P22303 whole entry, looked up): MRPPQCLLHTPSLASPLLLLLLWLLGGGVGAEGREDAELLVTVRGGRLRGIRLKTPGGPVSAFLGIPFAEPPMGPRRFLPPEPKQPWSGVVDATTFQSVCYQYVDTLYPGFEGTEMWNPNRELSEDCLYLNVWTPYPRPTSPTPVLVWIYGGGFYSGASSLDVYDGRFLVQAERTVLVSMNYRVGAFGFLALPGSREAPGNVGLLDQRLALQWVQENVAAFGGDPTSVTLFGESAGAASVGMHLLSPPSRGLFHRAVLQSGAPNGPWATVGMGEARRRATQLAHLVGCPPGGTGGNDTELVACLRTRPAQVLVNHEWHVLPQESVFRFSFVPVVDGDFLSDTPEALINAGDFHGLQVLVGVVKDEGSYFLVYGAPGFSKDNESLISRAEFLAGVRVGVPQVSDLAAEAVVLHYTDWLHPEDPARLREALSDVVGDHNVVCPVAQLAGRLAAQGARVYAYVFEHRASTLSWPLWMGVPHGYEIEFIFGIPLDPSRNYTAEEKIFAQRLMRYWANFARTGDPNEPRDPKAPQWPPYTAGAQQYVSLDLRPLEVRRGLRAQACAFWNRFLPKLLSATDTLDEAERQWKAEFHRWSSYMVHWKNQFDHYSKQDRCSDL
Background: qHTS replaces the single test concentration by a dilution series.
`CC/C=C\C/C=C\C/C=C\CCCCCCCC(=O)O`: the Potency result was “inactive”.

`CCCCOC(=O)CO`: the Potency entry was “inactive”.

In the case of `COc1cc(C(=O)OC(COCCC(C)C)CN2CCOCC2)cc(OC)c1OC` (stereo not given), the Potency entry is “inactive”.

For the compound `CC(=O)Oc1ccc(C2(c3ccc(OC(C)=O)cc3)C(=O)Nc3ccccc32)cc1`, the Potency result is “inactive”.

`NCCCN(CCO)CCO`: the Potency result is “inactive”.

As for `CSc1ccc2c(c1)N(CCC1CCCCN1C)c1ccccc1S2` (stereo not given), the Potency was 31.6 µM (active).

As to `NCCCN1CCN(CCCN)CC1`, the Potency entry was “inactive”.

Turning to `C[N+](C)(C)CC[N+]1(C)Cc2c(Cl)c(Cl)c(Cl)c(Cl)c2C1`, the Potency entry is “inactive”.

Turning to `Cc1ccc(S(=O)(=O)Oc2ccc(N=Nc3ccc(-c4ccc(N=Nc5c(O)ccc6cc(S(=O)(=O)O)cc(S(=O)(=O)O)c56)c(C)c4)cc3C)cc2)cc1`, the Potency result was “inactive”.

With `FC(F)(F)C(F)(F)C(F)(F)C(F)(F)C(F)(F)C(F)(F)C(F)(F)C(F)(F)C(F)(F)C(F)(F)F`, the activity change, negative = inhibition is 1.44% [at 10.5 µM] (inactive).

With `C[C@]12C=CC(=O)C=C1CC[C@H]1[C@@H]3C[C@@H](O)[C@](O)(C(=O)CO)[C@@]3(C)C[C@H](O)[C@@]12F`, the Potency entry is “inactive”.

`O=c1[nH]cnc2c1ncn2[C@@H]1O[C@H](CO)[C@@H](O)[C@H]1O`: the Potency entry was “inactive”.

`c1cnccn1`: the Potency entry was “inactive”.

For the compound `c1ccc2sc(SSc3nc4ccccc4s3)nc2c1`, the activity change, negative = inhibition is 3.45% [at 23.8 µM] (inactive).

As for `Cc1cccc2c1cc1ccc3cccc4ccc2c1c34`, the Potency result is “inactive”.

As for `O=C1OC2(c3ccc(O)cc3Oc3cc(O)ccc32)c2ccccc21`, the Potency entry is “inactive”.

As for `CCCCC(CC)COC(=O)c1ccccc1C(=O)O` (stereo not given), the Potency entry is “inactive”.

`CCCCC(=O)N(C)C`: the Potency entry was “inactive”.

As to `CN[C@@H]1[C@H](O)[C@H](NC)[C@H]2O[C@@]3(O)C(=O)C[C@@H](C)O[C@H]3O[C@@H]2[C@H]1O`, the Potency entry is “inactive”.

As to `CCCC(=O)OCCC(C)C`, the Potency result is “inactive”.

With `NCCOCCOCCN`, the Potency result was “inactive”.

For the compound `CC[Si](OC(C)=O)(OC(C)=O)OC(C)=O`, the Potency entry is “inactive”.

Regarding `O=C(Nc1ccccc1)OCC(CN1CCCCC1)OC(=O)Nc1ccccc1` (stereo not given), the Potency entry was “inactive”.

For `O=C1OC(=O)c2cccc3cccc1c23`, the Potency entry was “inactive”.

Turning to `CCN(CCC#N)c1ccc(N=Nc2c(Cl)cc([N+](=O)[O-])cc2Cl)cc1`, the Potency entry was “inactive”.

In the case of `COc1ccc2nc(N)sc2c1`, the Potency result was “inactive”.

Consider `NC(N)=NS(=O)(=O)c1ccc(N)cc1`, for which the Potency result is “inactive”.

As for `Cc1scc2c1N(C(=O)CN1CCN(C)CC1)c1ccccc1NC2=O`, the Potency result was “inactive”.

For `C=CC(=O)OCC(CO)(COCC(COC(=O)C=C)(COC(=O)C=C)COC(=O)C=C)COC(=O)C=C`, the Potency result was “inactive”.

Consider `CN1C[C@H](C(=O)N[C@]2(C)O[C@@]3(O)[C@@H]4CCCN4C(=O)[C@H](Cc4ccccc4)N3C2=O)C[C@@H]2c3cccc4[nH]cc(c34)C[C@H]21`, for which the Potency is 8.71 µM (active).

Turning to `CC(=O)C1C(=O)C=C(C)OC1=O` (stereo not given), the Potency entry is “inactive”.

In the case of `c1cc(-c2ccncc2)ccn1`, the Potency result is “inactive”.

In the case of `CC(CC=O)CCCC(C)(C)O` (stereo not given), the Potency entry was “inactive”.

In the case of `C=CCCCCCCCCCC`, the Potency entry is “inactive”.

With `O=C(O)c1[nH]n(-c2ccc(S(=O)(=O)O)cc2)c(=O)c1N=Nc1ccc(S(=O)(=O)O)cc1`, the Potency result was “inactive”.

`Nc1cccc(N)n1`: the Potency entry was “inactive”.

Regarding `OCc1ccc(Cl)cc1Cl`, the Potency result was “inactive”.

On to `ClC/C=C/CCl`, for which the Potency entry was “inactive”.

Regarding `O=S1(=O)CC=CC1`, the Potency result was “inactive”.

Turning to `CS(=O)(=O)c1ccc([C@@H](O)[C@@H](CO)NC(=O)C(Cl)Cl)cc1`, the Potency result is “inactive”.

The target is the same in the next assay. Kind of assay: Acetylcholinesterase (AChE) small molecule antagonists: enzyme-based qHTS assay with human liver microsomes (AID 1347399). Further: nearly all actives have a fitted effect of over 60% in size. The conditions noted are these: Potency: qHTS inhibition; outcome: qHTS inhibition; series mostly up to 115 µM. In short, it runs like this:
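Recombinant human AChE (50 mU/mL in the enzyme mix) and human liver microsomes (0.25 mg/mL final) were preincubated with compound and NADPH (0.25 mg/mL final) for 30 min at 37 C. Acetylthiocholine/DTNB was then added; thiocholine was read colorimetrically after 10 min at room temperature.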
On to `CC/C=C\C/C=C\C/C=C\CCCCCCCC(=O)O`, for which the Potency result is “inactive”.

For `CCCCOC(=O)CO`, the Potency entry was “inactive”.

For `COc1cc(C(=O)OC(COCCC(C)C)CN2CCOCC2)cc(OC)c1OC` (stereo not given), the Potency result was “inactive”.

`CC(=O)Oc1ccc(C2(c3ccc(OC(C)=O)cc3)C(=O)Nc3ccccc32)cc1`: the Potency entry was “inactive”.

As for `NCCCN(CCO)CCO`, the Potency entry is “inactive”.

Consider `CSc1ccc2c(c1)N(CCC1CCCCN1C)c1ccccc1S2` (stereo not given), for which the Potency entry is “inactive”.

With `NCCCN1CCN(CCCN)CC1`, the Potency entry was “inactive”.

Take `C[N+](C)(C)CC[N+]1(C)Cc2c(Cl)c(Cl)c(Cl)c(Cl)c2C1`: the Potency result was “inactive”.

Consider `Cc1ccc(S(=O)(=O)Oc2ccc(N=Nc3ccc(-c4ccc(N=Nc5c(O)ccc6cc(S(=O)(=O)O)cc(S(=O)(=O)O)c56)c(C)c4)cc3C)cc2)cc1`, for which the Potency entry is “inactive”.

For the compound `FC(F)(F)C(F)(F)C(F)(F)C(F)(F)C(F)(F)C(F)(F)C(F)(F)C(F)(F)C(F)(F)C(F)(F)F`, the activity change, negative = inhibition is 1.12% [at 10.5 µM] (inactive).

For the compound `C[C@]12C=CC(=O)C=C1CC[C@H]1[C@@H]3C[C@@H](O)[C@](O)(C(=O)CO)[C@@]3(C)C[C@H](O)[C@@]12F`, the Potency result is “inactive”.

Regarding `O=c1[nH]cnc2c1ncn2[C@@H]1O[C@H](CO)[C@@H](O)[C@H]1O`, the Potency entry is “inactive”.

Take `c1cnccn1`: the Potency result was “inactive”.

Consider `c1ccc2sc(SSc3nc4ccccc4s3)nc2c1`, for which the activity change, negative = inhibition was -1.01% [at 23.6 µM] (inactive).

For `Cc1cccc2c1cc1ccc3cccc4ccc2c1c34`, the Potency entry is “inactive”.

In the case of `O=C1OC2(c3ccc(O)cc3Oc3cc(O)ccc32)c2ccccc21`, the Potency result is “inactive”.

As for `CCCCC(CC)COC(=O)c1ccccc1C(=O)O` (stereo not given), the Potency result was “inactive”.

`CCCCC(=O)N(C)C`: the Potency result was “inactive”.

Regarding `CN[C@@H]1[C@H](O)[C@H](NC)[C@H]2O[C@@]3(O)C(=O)C[C@@H](C)O[C@H]3O[C@@H]2[C@H]1O`, the Potency result is “inactive”.

With `CCCC(=O)OCCC(C)C`, the Potency result is “inactive”.

Consider `NCCOCCOCCN`, for which the Potency result was “inactive”.

As to `CC[Si](OC(C)=O)(OC(C)=O)OC(C)=O`, the Potency result was “inactive”.

Regarding `O=C(Nc1ccccc1)OCC(CN1CCCCC1)OC(=O)Nc1ccccc1` (stereo not given), the Potency entry was “inactive”.

`O=C1OC(=O)c2cccc3cccc1c23`: the Potency entry was “inactive”.

For `CCN(CCC#N)c1ccc(N=Nc2c(Cl)cc([N+](=O)[O-])cc2Cl)cc1`, the Potency entry was “inactive”.

With `COc1ccc2nc(N)sc2c1`, the Potency entry is “inactive”.

`NC(N)=NS(=O)(=O)c1ccc(N)cc1`: the Potency entry was “inactive”.

Turning to `Cc1scc2c1N(C(=O)CN1CCN(C)CC1)c1ccccc1NC2=O`, the Potency entry is “inactive”.

In the case of `C=CC(=O)OCC(CO)(COCC(COC(=O)C=C)(COC(=O)C=C)COC(=O)C=C)COC(=O)C=C`, the Potency entry is “inactive”.

As to `CN1C[C@H](C(=O)N[C@]2(C)O[C@@]3(O)[C@@H]4CCCN4C(=O)[C@H](Cc4ccccc4)N3C2=O)C[C@@H]2c3cccc4[nH]cc(c34)C[C@H]21`, the Potency result is “inactive”.

As to `CC(=O)C1C(=O)C=C(C)OC1=O` (stereo not given), the Potency entry was “inactive”.

For `c1cc(-c2ccncc2)ccn1`, the Potency result is “inactive”.

As for `CC(CC=O)CCCC(C)(C)O` (stereo not given), the Potency result is “inactive”.

In the case of `C=CCCCCCCCCCC`, the Potency result was “inactive”.

With `O=C(O)c1[nH]n(-c2ccc(S(=O)(=O)O)cc2)c(=O)c1N=Nc1ccc(S(=O)(=O)O)cc1`, the Potency result is “inactive”.

Turning to `Nc1cccc(N)n1`, the Potency entry was “inactive”.

For `OCc1ccc(Cl)cc1Cl`, the Potency entry is “inactive”.

As to `ClC/C=C/CCl`, the Potency result was “inactive”.

Turning to `O=S1(=O)CC=CC1`, the Potency entry was “inactive”.

For `CS(=O)(=O)c1ccc([C@@H](O)[C@@H](CO)NC(=O)C(Cl)Cl)cc1`, the Potency result was “inactive”.
